Results from article PMC12864922, “TDP-43 directly inhibits mRNA accumulation in neurites through modulation of mRNA stability”.
Whole data set: some 9,900 sequences, median “r (bound/input frequency ratio)” near 0.7, cut for the highest 2% near 6.5. The full list was thinned out, with the highest values kept by preference.

B1: ENSMUSG00000042529.290|Kcnj12 (ssRNA)
RNA: GGGAGUUCUACAGUCCGACGAUCGCUUCGAUAUCCGCAUGCUAGGCACCUGUCAUUCUUUCUGAGUAGGUGGGCCUGUAUCCAGAGCAGGGUCUAGGGGCUCCUGCUCCCGGCUCAUCUCAGUGGCCUGAAGCAUUCAAAACUCUAGCCAGCCCCAUCCUCCUCCCUGCCAGAAUGGUCCAGUCCCUGGGCCCUGCUGGAGAGCAGCUCAAACUGCCUUUCAUCUCUGCCAAAGGCAGGCAGAUGCUGUAUUUUCAAAUUCUCCUGCCCUCUUUUCCCCUUUUUCCCUGUAUUUAUUUAUUGCCUCUUGCGGUCGCACUAGUGUGGAAUUCUCGGGUGUCAAGG
B2: ENSMUSG00000042529.420|Kcnj12 (ssRNA)
RNA: GGGAGUUCUACAGUCCGACGAUCGCUUCGAUAUCCGCAUGCUAGUGUGUGUGUGAACAUGUGUGAGGGUGUGGAGGUCCCAGGGUGUGUGUAUGUGAAUGUCAGUGGCUUGGGUGCUGUGUGGAGAGAGAGAGAGAGAGAGAGAGAGAGAGAGAGAGAGAGAGAGAGAGAGAGCUGCACAGGAUGAAGCAGCUGCCCUGAGCCCAUCUGGUGCUGUGCACCUGGUCCUUGUCCAGCCGAGGGCCUGGGGGCAGAAGAACACACCAUAGGGAGGCCCUUGUAUGGGUGUCUGCCCUAUGUGAGGCUCUUGCGGUCGCACUAGUGUGGAAUUCUCGGGUGUCAAGG
B3: ENSMUSG00000042529.418|Kcnj12 (ssRNA)
RNA: GGGAGUUCUACAGUCCGACGAUCGCUUCGAUAUCCGCAUGCUAGUGUGUGUGUGUGUGUGUGUGUGAACAUGUGUGAGGGUGUGGAGGUCCCAGGGUGUGUGUAUGUGAAUGUCAGUGGCUUGGGUGCUGUGUGGAGAGAGAGAGAGAGAGAGAGAGAGAGAGAGAGAGAGAGAGAGAGAGAGAGCUGCACAGGAUGAAGCAGCUGCCCUGAGCCCAUCUGGUGCUGUGCACCUGGUCCUUGUCCAGCCGAGGGCCUGGGGGCAGAAGAACACACCAUAGGGAGGCCCUUGUAUGGGUGUCUGCUCUUGCGGUCGCACUAGUGUGGAAUUCUCGGGUGUCAAGG
B4: ENSMUSG00000042529.417|Kcnj12 (ssRNA)
RNA: GGGAGUUCUACAGUCCGACGAUCGCUUCGAUAUCCGCAUGCUAGUGUGUGUGUGUGUGUGUGUGUGUGUGUGAACAUGUGUGAGGGUGUGGAGGUCCCAGGGUGUGUGUAUGUGAAUGUCAGUGGCUUGGGUGCUGUGUGGAGAGAGAGAGAGAGAGAGAGAGAGAGAGAGAGAGAGAGAGAGAGAGAGAGCUGCACAGGAUGAAGCAGCUGCCCUGAGCCCAUCUGGUGCUGUGCACCUGGUCCUUGUCCAGCCGAGGGCCUGGGGGCAGAAGAACACACCAUAGGGAGGCCCUUGUAUGGGCUCUUGCGGUCGCACUAGUGUGGAAUUCUCGGGUGUCAAGG
B5: ENSMUSG00000042529.419|Kcnj12 (ssRNA)
RNA: GGGAGUUCUACAGUCCGACGAUCGCUUCGAUAUCCGCAUGCUAGUGUGUGUGUGUGUGUGAACAUGUGUGAGGGUGUGGAGGUCCCAGGGUGUGUGUAUGUGAAUGUCAGUGGCUUGGGUGCUGUGUGGAGAGAGAGAGAGAGAGAGAGAGAGAGAGAGAGAGAGAGAGAGAGAGAGAGCUGCACAGGAUGAAGCAGCUGCCCUGAGCCCAUCUGGUGCUGUGCACCUGGUCCUUGUCCAGCCGAGGGCCUGGGGGCAGAAGAACACACCAUAGGGAGGCCCUUGUAUGGGUGUCUGCCCUAUCUCUUGCGGUCGCACUAGUGUGGAAUUCUCGGGUGUCAAGG
B6: ENSMUSG00000042529.421|Kcnj12 (ssRNA)
RNA: GGGAGUUCUACAGUCCGACGAUCGCUUCGAUAUCCGCAUGCUAGUGUGAACAUGUGUGAGGGUGUGGAGGUCCCAGGGUGUGUGUAUGUGAAUGUCAGUGGCUUGGGUGCUGUGUGGAGAGAGAGAGAGAGAGAGAGAGAGAGAGAGAGAGAGAGAGAGAGAGAGAGCUGCACAGGAUGAAGCAGCUGCCCUGAGCCCAUCUGGUGCUGUGCACCUGGUCCUUGUCCAGCCGAGGGCCUGGGGGCAGAAGAACACACCAUAGGGAGGCCCUUGUAUGGGUGUCUGCCCUAUGUGAGGUCAUAGCUCUUGCGGUCGCACUAGUGUGGAAUUCUCGGGUGUCAAGG
B7: ENSMUSG00000042529.416|Kcnj12 (ssRNA)
RNA: GGGAGUUCUACAGUCCGACGAUCGCUUCGAUAUCCGCAUGCUAGUGUGUGUGUGUGUGUGUGUGUGUGUGUGUGUGUGAACAUGUGUGAGGGUGUGGAGGUCCCAGGGUGUGUGUAUGUGAAUGUCAGUGGCUUGGGUGCUGUGUGGAGAGAGAGAGAGAGAGAGAGAGAGAGAGAGAGAGAGAGAGAGAGAGAGAGCUGCACAGGAUGAAGCAGCUGCCCUGAGCCCAUCUGGUGCUGUGCACCUGGUCCUUGUCCAGCCGAGGGCCUGGGGGCAGAAGAACACACCAUAGGGAGGCCCUUGCUCUUGCGGUCGCACUAGUGUGGAAUUCUCGGGUGUCAAGG
B8: ENSMUSG00000042529.422|Kcnj12 (ssRNA)
RNA: GGGAGUUCUACAGUCCGACGAUCGCUUCGAUAUCCGCAUGCUAACAUGUGUGAGGGUGUGGAGGUCCCAGGGUGUGUGUAUGUGAAUGUCAGUGGCUUGGGUGCUGUGUGGAGAGAGAGAGAGAGAGAGAGAGAGAGAGAGAGAGAGAGAGAGAGAGAGAGCUGCACAGGAUGAAGCAGCUGCCCUGAGCCCAUCUGGUGCUGUGCACCUGGUCCUUGUCCAGCCGAGGGCCUGGGGGCAGAAGAACACACCAUAGGGAGGCCCUUGUAUGGGUGUCUGCCCUAUGUGAGGUCAUAGAAUGUUCUCUUGCGGUCGCACUAGUGUGGAAUUCUCGGGUGUCAAGG
B9: ENSMUSG00000042529.424|Kcnj12 (ssRNA)
RNA: GGGAGUUCUACAGUCCGACGAUCGCUUCGAUAUCCGCAUGCUAGUGUGGAGGUCCCAGGGUGUGUGUAUGUGAAUGUCAGUGGCUUGGGUGCUGUGUGGAGAGAGAGAGAGAGAGAGAGAGAGAGAGAGAGAGAGAGAGAGAGAGAGAGCUGCACAGGAUGAAGCAGCUGCCCUGAGCCCAUCUGGUGCUGUGCACCUGGUCCUUGUCCAGCCGAGGGCCUGGGGGCAGAAGAACACACCAUAGGGAGGCCCUUGUAUGGGUGUCUGCCCUAUGUGAGGUCAUAGAAUGUUAAAUCUAUUUUACUCUUGCGGUCGCACUAGUGUGGAAUUCUCGGGUGUCAAGG
B10: ENSMUSG00000042529.423|Kcnj12 (ssRNA)
RNA: GGGAGUUCUACAGUCCGACGAUCGCUUCGAUAUCCGCAUGCUAGUGAGGGUGUGGAGGUCCCAGGGUGUGUGUAUGUGAAUGUCAGUGGCUUGGGUGCUGUGUGGAGAGAGAGAGAGAGAGAGAGAGAGAGAGAGAGAGAGAGAGAGAGAGAGAGCUGCACAGGAUGAAGCAGCUGCCCUGAGCCCAUCUGGUGCUGUGCACCUGGUCCUUGUCCAGCCGAGGGCCUGGGGGCAGAAGAACACACCAUAGGGAGGCCCUUGUAUGGGUGUCUGCCCUAUGUGAGGUCAUAGAAUGUUAAAUCUCUCUUGCGGUCGCACUAGUGUGGAAUUCUCGGGUGUCAAGG

Target: TDP-43 (Homo sapiens, UniProt Q13148 1-414)
Sequence (Q13148 whole entry): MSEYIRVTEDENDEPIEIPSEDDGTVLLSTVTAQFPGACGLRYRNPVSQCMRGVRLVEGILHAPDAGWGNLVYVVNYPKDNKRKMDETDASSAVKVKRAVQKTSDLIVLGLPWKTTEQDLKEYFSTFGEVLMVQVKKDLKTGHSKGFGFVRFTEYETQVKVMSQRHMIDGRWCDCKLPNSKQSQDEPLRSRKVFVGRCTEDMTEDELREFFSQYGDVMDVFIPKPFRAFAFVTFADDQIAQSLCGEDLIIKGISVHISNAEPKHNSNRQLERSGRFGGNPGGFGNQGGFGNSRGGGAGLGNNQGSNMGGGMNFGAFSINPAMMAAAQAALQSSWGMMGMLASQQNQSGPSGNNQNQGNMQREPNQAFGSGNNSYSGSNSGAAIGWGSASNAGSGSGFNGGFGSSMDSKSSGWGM
Experiment: RNA Bind-n-Seq with designed 260-mer pool; 25 mM Tris-HCl, 150 mM KCl, 3 mM MgCl2, BSA (printed 500 mg/mL), 20 units/mL SUPERase IN; pH not stated; 500 nM RNA pool, 1 h, 4 C; TDP-43 5, 50, 500 nM; high values mean tight binding
Conditions: protein: recombinant; tags: SBP (GST cleaved off with PreScission; pGEX-GST-SBP)
Method in brief: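 Recombinant SBP-tagged TDP-43 at 5, 50 or 500 nM was captured on streptavidin beads, then incubated 1 h at 4 °C with 500 nM of an in vitro-transcribed 260-nt 3′ UTR oligo pool in 25 mM Tris-HCl, 150 mM KCl, 3 mM MgCl2, BSA and SUPERase IN. Bound RNA was washed, eluted with biotin, reverse transcribed, PCR-amplified and sequenced. Binding is R, each oligo's mapped-read-normalized abundance in the bound sample divided by its abundance in input. Duplicates used two independent protein batches.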

Row | Binder | binding signal
1 | B1 | 1.04 R (bound/input frequency ratio)
2 | B2 | 6.59 R (bound/input frequency ratio)
3 | B3 | 6.38 R (bound/input frequency ratio)
4 | B4 | 5.22 R (bound/input frequency ratio)
5 | B5 | 6.65 R (bound/input frequency ratio)
6 | B6 | 6.04 R (bound/input frequency ratio)
7 | B7 | 6.11 R (bound/input frequency ratio)
8 | B8 | 6.32 R (bound/input frequency ratio)
9 | B9 | 5.67 R (bound/input frequency ratio)
10 | B10 | 7.6 R (bound/input frequency ratio)
